Measured values: the supplement of paper PMC6555819

System: RARa:RXR (NR concentration 270 nM, RXRa partner concentration 90 nM)
Test: PBM binding z-score (relative to random genomic background probes); higher = stronger binding; sequences stand for … in GC…GCGATTGACAGCGTAGAATGAAGG
Method in brief: (§1)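 Binding buffer was PBS pH 7.4 with 2% milk, 0.02% Triton X-100, 1 mM DTT, 0.2 mg/mL BSA and 0.4 mg/ml salmon testes DNA. In it, ligand-free nuclear receptor dimers were incubated 1 h on custom Agilent 4×180K protein-binding microarrays carrying double-stranded probes. Antibodies against each partner (one per run) detected binding, and z-scores were calculated against random background probes after regression normalization of scanned fluorescence.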

Sequence	PBM binding z-score
TTACCAACGTGAAAGGTCGTTGATGCACGCCTTG	2.24
CCTACTGCGCCACGAAAGGTCATTGATTCAGTGA	5.88
TCATATAGGTAAACGTGAAAGTCGAACGATATGA	0.437
GGAACGAGGGCAAAGTTGATAGCATCTGTCGACG	1.56
CCTAGCAGGCCAATCTGGGTGACTCAAGGCTTGA	0.391
TCTGCTGGGTCAGTTGGTCAGCTAACGAGCTGCC	0.33
CCTACTAGGTCATGGTCAGCTAATCTACAGTATG	2.45
TCTGTTAGTTGAAGGGCAACCGACGAGTCCGTTT	0.521
TCGGCTAGGTCAACGATGGTCAGCTAATCTGCTA	2.04
AGAATGAGGTTAATAAGATCAGGGAATTGCGGTC	1.48
AGAACGAGGGCAATGAGTTGATAGTACGGGTGGC	0.19
AGTCAAAGTTCATCTAGGGAACGTAAGATATGCT	3.41
ATAACGAGGGCACGCTGAGTTGATAGCAGAGTAG	1.04
ATCTGTAGGTAACCAAGTTCAGTGAATGCCGAAC	0.813
AGAACGAGGGCACGCTGAGTTGAGAGCAGAGTAG	1.35
CTCGAAAGGTCGTGCTGAGGTGAGTATACCAAAC	4.16
CAAACTAGGTCCAGAGGTCAAAGTCCGCTTCCCG	5.5
CGTCCAAGGTCAAAGGTCAGTGACGAGATGACGG	8.72
GGAACGAGGGCAAAGTTGATAGAATCTGTCGACG	1.74
TCTTGTAGATCAATAGAGGATAAGAAAGTGCGCT	0.654

Sequence	PBM binding z-score
CGAACCAGGTCAAGGACAGTGAATCTCCGCACGC	3
CCGGCTAGGTCATGGTCAGCTAATCTACAGTATG	2.53
ATACCAAGGTGCTCGTGAGGTCGTTGATACTAAC	1.85
CCAACTAGGTCAAGGACAGTGAATCTCCGCACGC	2.01
GTAACGAGGGCAAGTTGATAGCAGAGTTTGATGG	0.596
TCTGCTAGGTCAGTTGGACAGCTAACGAGCTGCC	-0.205
AGTCAAAGCTCAGGACGAGGTAACGTAAAGCACG	0.159
ACGTACGGGTCAACGAGGTTATAGCACGCGTATA	5.19
CCTTACGGGTCACTGACAGGTTAGAGCATTTGGA	4.51
CGAACTAGGTCATCCAGGACAGTCAATACATTGA	2.83
CAAACTAGGCCAAAGGTCAAAGTCGAGCCAACCA	6.35
CGTCCAAGGTCAATGTCAGTGAAAGAGACTCGAA	3.8
TCTATTACTTGAAGGGCAACCGACGAGTCCGTTT	1.02
TCTTGTAGATCAACAGGAGGTTAAGAACGATCGA	0.889
TCATATAGGTAAATGCTAGGTGAAAGTCCGATCT	1.07
TCTAGTTGGTCACGGAGGTCACACAAGACGGGTA	4.17
CGAACTAGGTCATCCAAGACAGTGAATACATTGA	2.67
TCTTATAGATCAACAGGAGGTTAAGAAAGATCGA	1.46
CGAACTAGGTCAGAACAGGAAAGTGAAGGATGAT	0.482
ATATGTAGGTTATCGCGTCATTCAGTTTGCGCAT	0.918

System: RARa homodimer (NR concentration 270 nM)
Test: as above
Method in brief: as §1

Sequence	PBM binding z-score
TTACCAACGTGAAAGGTCGTTGATGCACGCCTTG	0.296
CCTACTGCGCCACGAAAGGTCATTGATTCAGTGA	2.27
TCATATAGGTAAACGTGAAAGTCGAACGATATGA	0.345
GGAACGAGGGCAAAGTTGATAGCATCTGTCGACG	-0.075
CCTAGCAGGCCAATCTGGGTGACTCAAGGCTTGA	-0.515
TCTGCTGGGTCAGTTGGTCAGCTAACGAGCTGCC	-0.731
CCTACTAGGTCATGGTCAGCTAATCTACAGTATG	0.932
TCTGTTAGTTGAAGGGCAACCGACGAGTCCGTTT	0.738
TCGGCTAGGTCAACGATGGTCAGCTAATCTGCTA	-0.329
AGAATGAGGTTAATAAGATCAGGGAATTGCGGTC	0.329
AGAACGAGGGCAATGAGTTGATAGTACGGGTGGC	-0.58
AGTCAAAGTTCATCTAGGGAACGTAAGATATGCT	1.1
ATAACGAGGGCACGCTGAGTTGATAGCAGAGTAG	-0.277
ATCTGTAGGTAACCAAGTTCAGTGAATGCCGAAC	0.332
AGAACGAGGGCACGCTGAGTTGAGAGCAGAGTAG	-0.318
CTCGAAAGGTCGTGCTGAGGTGAGTATACCAAAC	-0.373
CAAACTAGGTCCAGAGGTCAAAGTCCGCTTCCCG	0.452
CGTCCAAGGTCAAAGGTCAGTGACGAGATGACGG	2.59
GGAACGAGGGCAAAGTTGATAGAATCTGTCGACG	-0.438
TCTTGTAGATCAATAGAGGATAAGAAAGTGCGCT	0.232

Sequence	PBM binding z-score
CGAACCAGGTCAAGGACAGTGAATCTCCGCACGC	0.303
CCGGCTAGGTCATGGTCAGCTAATCTACAGTATG	0.954
ATACCAAGGTGCTCGTGAGGTCGTTGATACTAAC	-0.377
CCAACTAGGTCAAGGACAGTGAATCTCCGCACGC	1.21
GTAACGAGGGCAAGTTGATAGCAGAGTTTGATGG	0.449
TCTGCTAGGTCAGTTGGACAGCTAACGAGCTGCC	-1.3
AGTCAAAGCTCAGGACGAGGTAACGTAAAGCACG	-0.547
ACGTACGGGTCAACGAGGTTATAGCACGCGTATA	0.777
CCTTACGGGTCACTGACAGGTTAGAGCATTTGGA	0.501
CGAACTAGGTCATCCAGGACAGTCAATACATTGA	0.712
CAAACTAGGCCAAAGGTCAAAGTCGAGCCAACCA	0.602
CGTCCAAGGTCAATGTCAGTGAAAGAGACTCGAA	0.639
TCTATTACTTGAAGGGCAACCGACGAGTCCGTTT	1.4
TCTTGTAGATCAACAGGAGGTTAAGAACGATCGA	0.0224
TCATATAGGTAAATGCTAGGTGAAAGTCCGATCT	1.52
TCTAGTTGGTCACGGAGGTCACACAAGACGGGTA	1.37
CGAACTAGGTCATCCAAGACAGTGAATACATTGA	1.01
TCTTATAGATCAACAGGAGGTTAAGAAAGATCGA	0.64
CGAACTAGGTCAGAACAGGAAAGTGAAGGATGAT	-0.00201
ATATGTAGGTTATCGCGTCATTCAGTTTGCGCAT	0.606
